According to PubChem BioAssay (Tox21):
Inconclusive results are not listed. The source made the active and inactive calls. Unless noted, calls follow the shape of the dose curve; as a rule, active = well fitted curve in the direction sought with a large enough effect in the repeat runs; inconclusive = weak or mixed curves; inactive = no such curve, though single readings can be large; an effect the other way counts as inactive or inconclusive.

How the values were obtained:
[1] = qHTS assay to identify aromatase inhibitors - cell viability counter screen (AID 743084);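 also: cells stimulated with testosterone during compound exposure; nearly all actives have a fitted effect of over 55% in size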
[2] = qHTS assay to identify small molecule that activate the aryl hydrocarbon receptor (AhR) signaling pathway - cell viability counter screen (AID 743086);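 also: HepG2 liver cells carrying the AhR DRE luciferase reporter; series mostly up to about 70 µM; nearly all actives have a fitted effect of over 45% in size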
Summary of the method: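 Cytotoxicity counter screen: CellTiter-Fluor signal (30 min, 37 C) in 4000 HepG2 cells/well carrying the DRE-luciferase reporter, following 24 h compound exposure at 37 C.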

[3] = target: Peroxisome proliferator-activated receptor gamma (Homo sapiens) (UniProt P37231); assay: qHTS assay to identify small molecule agonists of the peroxisome proliferator-activated receptor gamma (PPARg) signaling pathway (AID 743094; active = well fitted activation curve with a large enough effect in the signal ratio in the repeat runs, not every such curve was filed as active; the % refers to the signal ratio)
Chain of Peroxisome proliferator-activated receptor gamma (Homo sapiens) (P37231 whole entry, looked up): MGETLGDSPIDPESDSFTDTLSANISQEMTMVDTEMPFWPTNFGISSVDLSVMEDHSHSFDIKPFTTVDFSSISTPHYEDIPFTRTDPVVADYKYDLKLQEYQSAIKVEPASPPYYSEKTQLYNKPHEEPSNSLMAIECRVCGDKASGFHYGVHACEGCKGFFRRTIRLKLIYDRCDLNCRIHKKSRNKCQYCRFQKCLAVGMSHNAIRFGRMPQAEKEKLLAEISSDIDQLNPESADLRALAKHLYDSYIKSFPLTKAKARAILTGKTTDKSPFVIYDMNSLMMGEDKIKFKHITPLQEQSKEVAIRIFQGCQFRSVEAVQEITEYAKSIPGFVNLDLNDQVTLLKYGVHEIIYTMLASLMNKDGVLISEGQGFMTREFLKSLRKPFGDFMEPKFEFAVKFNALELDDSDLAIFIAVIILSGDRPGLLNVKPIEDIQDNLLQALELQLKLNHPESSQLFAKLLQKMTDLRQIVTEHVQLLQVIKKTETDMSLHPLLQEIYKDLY
Summary of the method: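 Following 5 h plating at 37C, PPARg-bla HEK293H cells receive compound or DMSO for 17 h; fluorescence intensity is recorded after LiveBLAzer B/G loading for 1 h at room temperature.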

[4] = target: Peroxisome proliferator-activated receptor gamma (Homo sapiens) (UniProt P37231); assay: qHTS assay to identify small molecule antagonists of the peroxisome proliferator-activated receptor gamma (PPARg) signaling pathway (AID 743191; calls by dose curve; also: series mostly up to about 63 µM; nearly all actives have a fitted effect of over 30% in size)
Summary of the method: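 Beta-lactamase reporter under UAS control in HEK293H PPARg-bla cells; compound treatment 17 h at 37C. Read-out: fluorescence intensity after 1 h room-temperature incubation with LiveBLAzer B/G FRET substrate.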

[5] = qHTS assay to identify small molecule antagonists of the peroxisome proliferator-activated receptor gamma (PPARg) signaling pathway - cell viability counter screen (AID 743194); also: nearly all actives have a fitted effect of over 55% in size
Summary of the method: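 Viability was measured as CellTiter-Glo luminescence in GeneBLAzer PPARg UAS-bla HEK293H cells. These cells had been exposed 17 h at 37 C to compounds together with rosiglitazone at 50 nM final, with the beta-lactamase readout taken in the same wells.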

[6] = qHTS assay for small molecule agonists of the antioxidant response element (ARE) signaling pathway - cell viability counter screen (AID 743203; calls by dose curve; also: nearly all actives have a fitted effect of over 55% in size)
Summary of the method: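 Compounds in DMSO were pinned onto ARE-bla HepG2 cells plated 5 hrs earlier at 2,000 cells/well. Sixteen hours later at 37C/5% CO2, CellTiter-Glo was added and luminescence measured after 30 min at room temperature.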

[7] = qHTS assay for small molecule activators of the heat shock response signaling pathway - cell viability counter screen (AID 743209); also: nearly all actives have a fitted effect of over 50% in size
Summary of the method: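 Counter screen for cytotoxicity in HeLa HSE-bla reporter cells. Treatment was 5 h at 37 C; viability was detected by luminescent ATP assay (CellTiter-Glo) in the same wells as the beta-lactamase read.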

[8] = qHTS assay for small molecule activators of the heat shock response signaling pathway (AID 743210; active = well fitted activation curve with a large enough effect in the signal ratio in the repeat runs, with a control signal flat, not every such curve was filed as active; the % refers to the signal ratio;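 also: HeLa cells with beta-lactamase reporter driven by heat shock elements; series mostly up to about 63 µM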)
Summary of the method: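 In HSE-bla HeLa cells, 5 h compound incubation (37 C) precedes addition of LiveBLAzer B/G substrate; after 2.5 h at room temperature, fluorescence intensity indicates reporter induction.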

[9] = target: Aryl hydrocarbon receptor (Homo sapiens) (UniProt P35869); assay: qHTS assay to identify small molecule that activate the aryl hydrocarbon receptor (AhR) signaling pathway (AID 743085);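 also: HG2L7.5c1 human HepG2 liver cells with stably integrated DRE-driven firefly reporter; series mostly up to about 70 µM; nearly all actives have a fitted effect of over 15% in size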
Chain of Aryl hydrocarbon receptor (Homo sapiens) (P35869 whole entry, looked up): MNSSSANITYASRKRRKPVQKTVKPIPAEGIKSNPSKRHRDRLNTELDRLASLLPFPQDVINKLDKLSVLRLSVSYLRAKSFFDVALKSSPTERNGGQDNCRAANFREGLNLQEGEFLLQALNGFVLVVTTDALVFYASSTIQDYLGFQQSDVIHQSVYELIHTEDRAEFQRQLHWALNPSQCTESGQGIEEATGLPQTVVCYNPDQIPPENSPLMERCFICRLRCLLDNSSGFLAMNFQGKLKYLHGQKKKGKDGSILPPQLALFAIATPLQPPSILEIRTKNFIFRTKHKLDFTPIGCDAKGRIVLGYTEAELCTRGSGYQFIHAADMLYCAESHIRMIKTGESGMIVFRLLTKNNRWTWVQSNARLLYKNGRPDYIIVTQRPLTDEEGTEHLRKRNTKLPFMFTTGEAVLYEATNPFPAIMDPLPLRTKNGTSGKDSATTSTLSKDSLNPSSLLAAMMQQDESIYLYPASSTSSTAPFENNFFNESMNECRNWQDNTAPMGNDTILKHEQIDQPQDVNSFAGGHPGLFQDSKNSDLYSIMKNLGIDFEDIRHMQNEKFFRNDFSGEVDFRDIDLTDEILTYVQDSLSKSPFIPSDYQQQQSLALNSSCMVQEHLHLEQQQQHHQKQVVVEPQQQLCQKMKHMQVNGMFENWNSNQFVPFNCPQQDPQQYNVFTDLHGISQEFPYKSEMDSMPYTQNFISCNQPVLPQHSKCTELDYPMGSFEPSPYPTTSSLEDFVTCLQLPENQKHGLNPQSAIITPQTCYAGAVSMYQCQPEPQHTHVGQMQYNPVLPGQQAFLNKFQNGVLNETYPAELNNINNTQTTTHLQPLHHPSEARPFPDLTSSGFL
Summary of the method: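 Reporter assay in engineered HepG2 line HG2L7.5c1, whose plasmid carries twenty dioxin responsive elements upstream of firefly luciferase. Treatment lasted 24 h at 37C; ONE-Glo luminescence gauged induction.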

[10] = qHTS assay for small molecule agonists of the antioxidant response element (ARE) signaling pathway (AID 743202; active = well fitted activation curve with a large enough effect in the signal ratio in the repeat runs, not every such curve was filed as active; the % refers to the signal ratio)
Summary of the method: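 An ARE-responsive beta-lactamase gene stably integrated in HepG2 cells serves as reporter. After 5 h plating and 16 h compound incubation at 37 C, fluorescence of the B/G FRET substrate was measured.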
% is scaled to controls: 0 for no effect and ±100 for the full control effect.

C[C@@H]1O[C@@H](O[C@@H]2[C@@H](O)[C@H](OCCc3ccc(O)c(O)c3)O[C@H](CO[C@@H]3O[C@H](CO)[C@@H](O)[C@H](O)[C@H]3O)[C@H]2OC(=O)/C=C/c2ccc(O)c(O)c2)[C@H](O)[C@H](O)[C@H]1O
inactive: Potency [1] | Potency [2] | outcome [3] | Potency [4] | outcome [5] | outcome [6] | outcome [7] | outcome [8]

N[C@@H](CCC(=O)Nc1ccc([N+](=O)[O-])cc1)C(=O)O
inactive: Potency [1] | Potency [9] | outcome [5] | Potency [10] | outcome [6] | outcome [7] | outcome [8]

NC(CO)C(=O)NNCc1ccc(O)c(O)c1O (stereo not given)
inactive: Potency [1] | Potency [2] | outcome [3] | Potency [4] | outcome [5] | outcome [6] | outcome [7] | outcome [8]

CCCCCCOc1ccccc1C(N)=O
inactive: Potency [1] | Potency [2] | outcome [3] | Potency [4] | outcome [5] | outcome [6] | outcome [7] | outcome [8]

C#CC(C)N(C)C(=O)Nc1ccc(Cl)cc1 (stereo not given)
inactive: Potency [1] | Potency [2] | outcome [3] | Potency [4] | Potency [10] | outcome [6] | outcome [7] | outcome [8]

O=C1c2cccc3c2[C@H](CCC3)CN1[C@@H]1CN2CCC1CC2
inactive: Potency [1] | Potency [9] | outcome [3] | outcome [5] | Potency [10] | outcome [6] | outcome [7] | outcome [8]

O=C(NCCN1CCOCC1)c1ccc(Cl)cc1
inactive: Potency [1] | Potency [2] | outcome [3] | Potency [4] | outcome [5] | Potency [10] | outcome [6] | outcome [7] | outcome [8]

CCN(CC)CC(=O)Nc1c(C)cccc1C
inactive: Potency [1] | Potency [2] | outcome [5] | Potency [10] | outcome [6] | outcome [7] | outcome [8]

On1nnc2ccccc21
inactive: Potency [1] | outcome [3] | Potency [4] | Potency [10] | outcome [6] | outcome [7] | outcome [8]

COCCOC(=O)C1=C(C)NC(C)=C(C(=O)OC(C)C)C1c1cccc([N+](=O)[O-])c1 (stereo not given)
inactive: Potency [1] | Potency [2] | outcome [3] | Potency [4] | outcome [6] | outcome [7] | outcome [8]

CC(=O)Nc1cccc(C)c1
inactive: Potency [1] | Potency [9] | outcome [3] | outcome [5] | Potency [10] | outcome [6] | outcome [7] | outcome [8]

CC1(CO)CN(c2ccccc2)NC1=O (stereo not given)
inactive: Potency [1] | Potency [2] | outcome [5] | outcome [6] | outcome [7] | outcome [8]

Nc1ccc(S(=O)(=O)Nc2ccc(Cl)nn2)cc1
inactive: Potency [1] | Potency [2] | outcome [3] | Potency [4] | outcome [6] | outcome [7] | outcome [8]

CCO[Si](CCCS)(OCC)OCC
inactive: Potency [1] | Potency [9] | outcome [3] | outcome [5] | Potency [10] | outcome [6] | outcome [7] | outcome [8]

Cc1cccc(C)c1OCC(C)N (stereo not given)
inactive: Potency [1] | Potency [2] | outcome [3] | Potency [4] | outcome [5] | Potency [10] | outcome [6] | outcome [7] | outcome [8]

CC(C)(C)OC(=O)c1ccc(O)cc1
inactive: Potency [1] | Potency [2] | outcome [3] | Potency [4] | outcome [5] | outcome [6] | outcome [7] | outcome [8]

CNS(=O)(=O)CCc1ccc2[nH]cc(C3CCN(C)CC3)c2c1
inactive: Potency [1] | Potency [9] | outcome [3] | outcome [5] | Potency [10] | outcome [6] | outcome [7] | outcome [8]

CCOC(=O)CC(=O)c1ccccc1
inactive: Potency [1] | Potency [2] | outcome [3] | Potency [4] | Potency [10] | outcome [6] | outcome [7] | outcome [8]

CC[C@H](C)C(=O)O[C@H]1C[C@H](O)C=C2C=C[C@H](C)[C@H](CC[C@@H](O)C[C@@H](O)CC(=O)O)[C@H]21
inactive: Potency [1] | Potency [9] | outcome [3] | outcome [5] | outcome [6] | outcome [7] | outcome [8]

CCCCOC(=O)c1ccccc1
inactive: Potency [1] | Potency [2] | outcome [3] | Potency [4] | outcome [5] | Potency [10] | outcome [6] | outcome [7]

COC(=O)C1CC(=O)C(C(=O)OC)CC1=O (stereo not given)
inactive: activation [9] 0.473% [at 8.47 µM] | viability change, negative = cytotoxic [2] 14.4% [at 8.47 µM] | activation [3] -2.09% [at 7.08 µM] | ratio activity, negative = inhibition [4] 0.96% [at 5.95 µM] | activity change, negative = cytotoxicity [5] 17.9% [at 5.95 µM] | activation [10] -4.53% [at 8.36 µM] | viability change, negative = cytotoxic [6] -0.839% [at 8.36 µM] | activity change, negative = cytotoxicity [7] 12.2% [at 5.95 µM]

O=C1CC(c2ccc(Cl)cc2)CC(=O)N1
inactive: Potency [4] | outcome [5] | Potency [10] | outcome [6] | outcome [7] | outcome [8]

CCCOC(=O)C(C)O (stereo not given)
inactive: Potency [9] | outcome [3] | Potency [4] | outcome [5] | Potency [10] | outcome [6] | outcome [7]

O=C(CCN1CCN(CCO)CC1)N1c2ccccc2Sc2ccc(C(F)(F)F)cc21
inactive: Potency [9] | outcome [3] | Potency [4] | outcome [6] | outcome [7]
